# ± gives the standard deviation of the averaged measurements.
# Tests used:
# Assay in all cases: promoter activity interaction Z-score (Lux/OD deviation from empty-vector control); higher = stronger promoter induction by the compound
# [1] = tested on: E. coli BW25113 soxSp lux reporter
# How it was run: (§1)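 E. coli BW25113 (wild type or marA, soxS or rob deletion) carrying low-copy luxCDABE promoter reporters grew in 40 µl LB Lennox in 384-well plates at 37°C. Each compound was tested at four 1:2 dilutions in biological duplicates. OD600 and luminescence were read every 30 min for 12 h. Areas were taken over 0–8 h (wild type) or 1–9 h (mutants), and wells below 10% of median growth area were removed. The score is the Z-transformed residual of growth-normalised luminescence fitted against the empty-vector control.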
# [2] = tested on: E. coli BW25113 tolCp lux reporter
# How it was run: as §1
# [3] = tested on: E. coli BW25113 acrABp lux reporter
# How it was run: as §1
# [4] = tested on: E. coli BW25113 marRABp lux reporter
# How it was run: as §1
# [5] = tested on: E. coli BW25113 micFp lux reporter
# How it was run: as §1
# [6] = tested on: E. coli BW25113 ompFp lux reporter
# How it was run: as §1
# [7] = tested on: E. coli BW25113 robp lux reporter
# How it was run: as §1
# [8] = 71.3 µg/ml, genetic background: Δrob
# [9] = 71.3 µg/ml, genetic background: ΔsoxS
# [10] = 142.7 µg/ml, genetic background: wild type
# [11] = 142.7 µg/ml, genetic background: ΔmarA
# [12] = 142.7 µg/ml, genetic background: Δrob
# [13] = 142.7 µg/ml, genetic background: ΔsoxS
# [14] = 0.062 µg/ml, genetic background: wild type
# [15] = 0.062 µg/ml, genetic background: ΔmarA
# [16] = 0.062 µg/ml, genetic background: Δrob
# [17] = 0.062 µg/ml, genetic background: ΔsoxS
# [18] = 0.12 µg/ml, genetic background: wild type
# [19] = 0.12 µg/ml, genetic background: ΔmarA
# [20] = 0.12 µg/ml, genetic background: Δrob
# [21] = 0.12 µg/ml, genetic background: ΔsoxS
# [22] = 0.25 µg/ml, genetic background: wild type
# [23] = 0.25 µg/ml, genetic background: ΔmarA
# [24] = 0.25 µg/ml, genetic background: Δrob
# [25] = 0.25 µg/ml, genetic background: ΔsoxS
# [26] = 0.49 µg/ml, genetic background: wild type
# [27] = 0.49 µg/ml, genetic background: ΔmarA
# [28] = 0.49 µg/ml, genetic background: Δrob
# [29] = 0.49 µg/ml, genetic background: ΔsoxS
structure (smiles),measurement,setting,value
O=C(/C=C/C=C/c1ccc2c(c1)OCO2)N1CCCCC1 [Piperine],promoter activity interaction Z-score,[1]; [8],0.0476 ± 0.29
same,promoter activity interaction Z-score,[1]; [9],-0.421 ± 0.13
same,promoter activity interaction Z-score,[1]; [10],-0.0465 ± 0.24
same,promoter activity interaction Z-score,[1]; [11],-0.324 ± 0.079
same,promoter activity interaction Z-score,[1]; [12],-0.0385 ± 0.2
same,promoter activity interaction Z-score,[1]; [13],-0.403 ± 0.12
same,promoter activity interaction Z-score,"[2]; 17.8 µg/ml, genetic background: wild type",0.553 ± 0.54
same,promoter activity interaction Z-score,"[2]; 17.8 µg/ml, genetic background: ΔmarA",0.188 ± 1.3
same,promoter activity interaction Z-score,"[2]; 17.8 µg/ml, genetic background: Δrob",0.472 ± 2.8
same,promoter activity interaction Z-score,"[2]; 17.8 µg/ml, genetic background: ΔsoxS",-0.947 ± 0.95
same,promoter activity interaction Z-score,"[2]; 35.7 µg/ml, genetic background: wild type",0.236 ± 0.38
same,promoter activity interaction Z-score,"[2]; 35.7 µg/ml, genetic background: ΔmarA",-0.452 ± 0.27
same,promoter activity interaction Z-score,"[2]; 35.7 µg/ml, genetic background: Δrob",-0.598 ± 1.4
same,promoter activity interaction Z-score,"[2]; 35.7 µg/ml, genetic background: ΔsoxS",-0.521 ± 0.018
same,promoter activity interaction Z-score,"[2]; 71.3 µg/ml, genetic background: wild type",0.515 ± 0.49
same,promoter activity interaction Z-score,"[2]; 71.3 µg/ml, genetic background: ΔmarA",-0.357 ± 0.42
same,promoter activity interaction Z-score,[2]; [8],-0.0523 ± 0.77
same,promoter activity interaction Z-score,[2]; [9],0.108 ± 1.1
same,promoter activity interaction Z-score,[2]; [10],0.274 ± 0.22
same,promoter activity interaction Z-score,[2]; [11],0.331 ± 2.3
same,promoter activity interaction Z-score,[2]; [12],-0.437 ± 0.62
same,promoter activity interaction Z-score,[2]; [13],-0.524 ± 0.86
CN(C)c1ccc(O)c2c1C[C@H]1C[C@H]3[C@H](N(C)C)C(O)=C(C(N)=O)C(=O)[C@@]3(O)C(O)=C1C2=O [Minocycline],promoter activity interaction Z-score,[3]; [14],-0.0516 ± 0.1
same,promoter activity interaction Z-score,[3]; [15],0.0987 ± 0.99
same,promoter activity interaction Z-score,[3]; [16],0.189 ± 0.07
same,promoter activity interaction Z-score,[3]; [17],-0.577 ± 0.76
same,promoter activity interaction Z-score,[3]; [18],0.0573 ± 0.042
same,promoter activity interaction Z-score,[3]; [19],0.356 ± 1.1
same,promoter activity interaction Z-score,[3]; [20],0.339 ± 0.34
same,promoter activity interaction Z-score,[3]; [21],0.263 ± 0.16
same,promoter activity interaction Z-score,[3]; [22],0.223 ± 0.18
same,promoter activity interaction Z-score,[3]; [23],0.273 ± 0.88
same,promoter activity interaction Z-score,[3]; [24],0.387 ± 0.58
same,promoter activity interaction Z-score,[3]; [25],0.196 ± 0.47
same,promoter activity interaction Z-score,[3]; [26],2.47 ± 0.56
same,promoter activity interaction Z-score,[3]; [27],0.55 ± 0.59
same,promoter activity interaction Z-score,[3]; [28],2.62 ± 0.41
same,promoter activity interaction Z-score,[3]; [29],2.95 ± 1.3
same,promoter activity interaction Z-score,[4]; [14],-0.0844 ± 0.21
same,promoter activity interaction Z-score,[4]; [15],0.0361 ± 0.21
same,promoter activity interaction Z-score,[4]; [16],0.129 ± 0.094
same,promoter activity interaction Z-score,[4]; [17],-0.0813 ± 0.0076
same,promoter activity interaction Z-score,[4]; [18],0.341 ± 0.081
same,promoter activity interaction Z-score,[4]; [19],0.0649 ± 0.098
same,promoter activity interaction Z-score,[4]; [20],0.115 ± 0.4
same,promoter activity interaction Z-score,[4]; [21],0.221 ± 0.22
same,promoter activity interaction Z-score,[4]; [22],0.449 ± 0.55
same,promoter activity interaction Z-score,[4]; [23],0.264 ± 0.17
same,promoter activity interaction Z-score,[4]; [24],0.436 ± 0.19
same,promoter activity interaction Z-score,[4]; [25],0.173 ± 0.13
same,promoter activity interaction Z-score,[4]; [26],3.58 ± 0.53
same,promoter activity interaction Z-score,[4]; [27],3.1 ± 1.2
same,promoter activity interaction Z-score,[4]; [28],1.07 ± 0.62
same,promoter activity interaction Z-score,[4]; [29],2.67 ± 0.47
same,promoter activity interaction Z-score,[5]; [14],0.172 ± 0.028
same,promoter activity interaction Z-score,[5]; [15],-0.151 ± 0.19
same,promoter activity interaction Z-score,[5]; [16],0.0108 ± 0.022
same,promoter activity interaction Z-score,[5]; [17],-0.429 ± 0.019
same,promoter activity interaction Z-score,[5]; [18],0.33 ± 0.72
same,promoter activity interaction Z-score,[5]; [19],-0.0481 ± 0.0079
same,promoter activity interaction Z-score,[5]; [20],-0.075 ± 0.12
same,promoter activity interaction Z-score,[5]; [21],0.127 ± 0.026
same,promoter activity interaction Z-score,[5]; [22],0.933 ± 0.82
same,promoter activity interaction Z-score,[5]; [23],-0.106 ± 0.069
same,promoter activity interaction Z-score,[5]; [24],0.138 ± 0.07
same,promoter activity interaction Z-score,[5]; [25],-0.0781 ± 0.17
same,promoter activity interaction Z-score,[5]; [26],1.77 ± 1.9
same,promoter activity interaction Z-score,[5]; [27],0.182 ± 0.15
same,promoter activity interaction Z-score,[5]; [28],0.0732 ± 0.00089
same,promoter activity interaction Z-score,[5]; [29],0.743 ± 0.81
same,promoter activity interaction Z-score,[6]; [14],0.0637 ± 0.43
same,promoter activity interaction Z-score,[6]; [15],-0.699 ± 0.25
same,promoter activity interaction Z-score,[6]; [16],0.129 ± 0.49
same,promoter activity interaction Z-score,[6]; [17],-0.457 ± 0.12
same,promoter activity interaction Z-score,[6]; [18],0.41 ± 0.83
same,promoter activity interaction Z-score,[6]; [19],0.0821 ± 0.38
same,promoter activity interaction Z-score,[6]; [20],0.365 ± 0.77
same,promoter activity interaction Z-score,[6]; [21],0.49 ± 0.25
same,promoter activity interaction Z-score,[6]; [22],0.511 ± 0.43
same,promoter activity interaction Z-score,[6]; [23],-0.386 ± 0.46
same,promoter activity interaction Z-score,[6]; [24],0.978 ± 0.71
same,promoter activity interaction Z-score,[6]; [25],0.461 ± 0.59
same,promoter activity interaction Z-score,[6]; [26],1.65 ± 0.69
same,promoter activity interaction Z-score,[6]; [27],1.7 ± 0.75
same,promoter activity interaction Z-score,[6]; [28],1.71 ± 1.5
same,promoter activity interaction Z-score,[6]; [29],2.93 ± 0.19
same,promoter activity interaction Z-score,[7]; [14],-0.379 ± 0.35
same,promoter activity interaction Z-score,[7]; [15],-0.0848 ± 0.76
same,promoter activity interaction Z-score,[7]; [16],0.746 ± 0.51
same,promoter activity interaction Z-score,[7]; [17],-0.6221 ± 0.0048
same,promoter activity interaction Z-score,[7]; [18],0.195 ± 0.02
same,promoter activity interaction Z-score,[7]; [19],0.369 ± 0.11
same,promoter activity interaction Z-score,[7]; [20],0.83 ± 0.12
same,promoter activity interaction Z-score,[7]; [21],0.357 ± 0.091
same,promoter activity interaction Z-score,[7]; [22],0.736 ± 1.1
same,promoter activity interaction Z-score,[7]; [23],0.349 ± 0.033
same,promoter activity interaction Z-score,[7]; [24],1.12 ± 0.15
same,promoter activity interaction Z-score,[7]; [25],-0.142 ± 0.44
same,promoter activity interaction Z-score,[7]; [26],0.715 ± 0.67
same,promoter activity interaction Z-score,[7]; [27],0.586 ± 0.056
same,promoter activity interaction Z-score,[7]; [28],0.685 ± 1.6
same,promoter activity interaction Z-score,[7]; [29],0.64 ± 1.7
same,promoter activity interaction Z-score,[1]; [14],0.269 ± 0.16
same,promoter activity interaction Z-score,[1]; [15],-0.245 ± 0.04
same,promoter activity interaction Z-score,[1]; [16],0.0739 ± 0.0036
same,promoter activity interaction Z-score,[1]; [17],-0.185 ± 0.069
same,promoter activity interaction Z-score,[1]; [18],0.291 ± 0.56
same,promoter activity interaction Z-score,[1]; [19],0.0029 ± 0.014
same,promoter activity interaction Z-score,[1]; [20],-0.102 ± 0.055
same,promoter activity interaction Z-score,[1]; [21],0.203 ± 0.098
same,promoter activity interaction Z-score,[1]; [22],0.499 ± 0.44
same,promoter activity interaction Z-score,[1]; [23],-0.0485 ± 0.1
same,promoter activity interaction Z-score,[1]; [24],0.0791 ± 0.26
same,promoter activity interaction Z-score,[1]; [25],-0.114 ± 0.015
same,promoter activity interaction Z-score,[1]; [26],0.538 ± 0.72
same,promoter activity interaction Z-score,[1]; [27],0.583 ± 0.97
same,promoter activity interaction Z-score,[1]; [28],0.542 ± 0.91
same,promoter activity interaction Z-score,[1]; [29],0.336 ± 0.25
same,promoter activity interaction Z-score,[2]; [14],-0.706 ± 0.049
same,promoter activity interaction Z-score,[2]; [15],-0.479 ± 0.52
same,promoter activity interaction Z-score,[2]; [16],-0.423 ± 0.84
same,promoter activity interaction Z-score,[2]; [17],-0.991 ± 0.75
same,promoter activity interaction Z-score,[2]; [18],0.000824 ± 0.27
same,promoter activity interaction Z-score,[2]; [19],-0.0931 ± 0.19
same,promoter activity interaction Z-score,[2]; [20],-0.00328 ± 1.2
same,promoter activity interaction Z-score,[2]; [21],0.557 ± 0.39
same,promoter activity interaction Z-score,[2]; [22],-0.22 ± 0.98
same,promoter activity interaction Z-score,[2]; [23],-0.201 ± 0.28
same,promoter activity interaction Z-score,[2]; [24],0.646 ± 0.087
same,promoter activity interaction Z-score,[2]; [25],-0.226 ± 0.84
same,promoter activity interaction Z-score,[2]; [26],-0.114 ± 0.25
same,promoter activity interaction Z-score,[2]; [27],0.0123 ± 0.63
same,promoter activity interaction Z-score,[2]; [28],0.966 ± 0.27
same,promoter activity interaction Z-score,[2]; [29],0.526 ± 0.79
